Screening data from PubChem BioAssay.
GIRK2 activator: Activators of human GIRK2-containing channels; P48051; HEK293 GIRK2/NPY4 cells, thallium flux fluorescence; AID 1259324; activation (% efficacy), % for hits at 37.5 µM; 34,000 tested, under 10 active;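 active = primary screen hit, no activity in plain HEK293 cells, and in GIRK2-only cells above 5% efficacy rising with concentration; inactive = the rest, including fluorescent compounds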;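 note: efficacy is normalized control-subtracted fluorescence 15 s after thallium addition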
GluA2 TARP mod: modulators of AMPA receptor GluA2-stargazin complexes; HEK293 GluA2+stargazin, membrane potential dye (FDSS), glutamate EC50; hits were called plate by plate, in both directions; calls only at 30 µM; actives 3.5% (n = 40,000); AID 1259245;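 active = any of four per-well response measures lying three or more SD from its plate-wide compound average, in either direction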
Target sequence (O88602 whole entry, looked up): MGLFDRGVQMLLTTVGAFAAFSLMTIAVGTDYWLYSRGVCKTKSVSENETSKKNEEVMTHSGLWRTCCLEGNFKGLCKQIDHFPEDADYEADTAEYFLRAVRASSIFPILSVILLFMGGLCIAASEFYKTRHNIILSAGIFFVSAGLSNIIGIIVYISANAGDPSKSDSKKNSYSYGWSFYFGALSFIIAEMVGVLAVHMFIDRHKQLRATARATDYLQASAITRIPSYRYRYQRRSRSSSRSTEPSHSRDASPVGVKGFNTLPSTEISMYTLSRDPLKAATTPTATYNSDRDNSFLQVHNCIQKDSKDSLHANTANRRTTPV
Target sequence (P19491 whole entry, looked up): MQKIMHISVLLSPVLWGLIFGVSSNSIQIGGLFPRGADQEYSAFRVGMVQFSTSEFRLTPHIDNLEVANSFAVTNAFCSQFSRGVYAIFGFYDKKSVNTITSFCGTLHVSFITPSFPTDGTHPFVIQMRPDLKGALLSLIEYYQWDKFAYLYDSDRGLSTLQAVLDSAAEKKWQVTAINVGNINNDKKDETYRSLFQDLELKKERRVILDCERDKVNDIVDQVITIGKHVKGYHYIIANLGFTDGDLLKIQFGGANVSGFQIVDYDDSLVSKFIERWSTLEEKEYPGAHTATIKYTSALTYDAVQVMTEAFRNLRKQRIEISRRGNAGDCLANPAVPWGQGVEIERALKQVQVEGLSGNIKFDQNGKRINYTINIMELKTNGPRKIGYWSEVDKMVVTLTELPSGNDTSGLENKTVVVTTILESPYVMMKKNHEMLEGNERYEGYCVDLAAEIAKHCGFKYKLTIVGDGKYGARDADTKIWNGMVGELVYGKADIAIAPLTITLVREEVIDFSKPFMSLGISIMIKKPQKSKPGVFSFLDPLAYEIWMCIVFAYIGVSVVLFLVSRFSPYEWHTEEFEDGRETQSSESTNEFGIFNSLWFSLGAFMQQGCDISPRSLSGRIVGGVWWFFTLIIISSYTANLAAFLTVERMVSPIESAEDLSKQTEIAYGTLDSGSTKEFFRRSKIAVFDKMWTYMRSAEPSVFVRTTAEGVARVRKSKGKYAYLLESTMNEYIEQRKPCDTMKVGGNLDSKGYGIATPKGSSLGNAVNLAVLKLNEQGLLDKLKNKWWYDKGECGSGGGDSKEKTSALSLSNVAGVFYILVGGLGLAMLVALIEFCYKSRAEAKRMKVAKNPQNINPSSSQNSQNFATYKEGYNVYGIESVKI
Calls only; - = inactive; . = no result given; + = active, no number; ! = not confirmed by another sample. This is one part of a sample in which hits are shown more often than they occur.

SMILES	GIRK2 activator	GluA2 TARP mod
O=c1ccc(-c2ccccc2)nn1CCCNS(=O)(=O)c1cccnc1	-	-
O=C(Nn1cnc2c(cnn2-c2ccccc2)c1=O)c1ccc(S(=O)(=O)N2CCCC2)cc1	-	-
COc1ccc(Cl)cc1NC(=O)NCC1(O)CCCC1	-	-
O=C(Nc1ccccc1)C(=O)Nc1ccc([N+](=O)[O-])cc1	.	-
C/C(Cl)=C\Cn1c(NCc2ccco2)nc2c1c(=O)n(C)c(=O)n2C	.	-
CCCCOc1ccc(C(=O)Nc2nnc(-c3ccc(OC)c(OC)c3)o2)cc1	-	-
CCc1ccc(-n2nnnc2SC(C)C(=O)Nc2ccccc2OC)cc1 (stereo not drawn)	.	-
CC(C)N1CCc2c(sc(NC(=O)Cc3ccccc3)c2-c2nc3ccccc3s2)C1	.	-
O=C(c1cccs1)N(C(=O)N1CCCCC1)c1ccc(Cl)cc1	.	+
O=C(NCCOc1ccc2nnc(-c3ccccc3)n2n1)C1CCCC1	-	-
C=C(Br)Cn1c(C2CC(=O)N(CCCC)C2)nc2ccccc21 (stereo not drawn)	-	-
CCOc1nn(CC)cc1-c1nnc(SC)n1CC	-	-
COc1ccccc1CNC(=O)CCc1csc(NC(=O)c2ccc(F)cc2)n1	-	-
COc1cn(CC(=O)Nc2ccc(C(N)=O)cc2)c(CSc2nnnn2C)cc1=O	-	-
CCSc1nnc(NC(=O)CSc2c(C)cnc3c2c(=O)n(C)c(=O)n3C)s1	-	-
COc1ccc(N2CCN(C(=O)c3ccc(Cl)cc3Cl)CC2)nn1	-	-
O=C(c1ccccc1C(F)(F)F)N1CCC(Cn2cccn2)CC1	-	+
NC(=O)c1ccc(NC(=O)CSc2nnc(-c3cccnc3)o2)cc1	.	-
Cc1ccc(C(CNC(=O)C(=O)NCc2ccc3c(c2)OCO3)N(C)C)cc1 (stereo not drawn)	-	-
CCN(CC)S(=O)(=O)c1ccc(C(=O)Nc2nnc(-c3ccc(Br)s3)o2)cc1	-	+
O=C(NCC1CCN(S(=O)(=O)C2CC2)CC1)c1cc(=O)c2ccccc2o1	-	-
Cc1ccc(Cn2c(CO)cnc2SCC(=O)N2CC(C)OC(C)C2)cc1 (stereo not drawn)	-	-
COc1cccc(COc2coc(C(=O)Nc3nc4ccc(Cl)cc4s3)cc2=O)c1	-	-
Cc1ccc(-c2ccc(SCC(=O)Nc3cc(C)on3)nn2)c(C)c1	-	-
COc1ccc(C(=O)Nc2nnc(-c3cccs3)o2)cc1OC	.	+
SMILES	GIRK2 activator	GluA2 TARP mod
CN(c1ccsc1C(=O)Nc1ccc2c(c1)OCCO2)S(=O)(=O)c1ccccc1	-	+!
CCCOC(=O)c1cc2cc(Br)cc(OC)c2oc1=O	-	+
CN1C(=O)CCc2cc(NC(=O)c3ccc4c(c3)OCO4)ccc21	.	+
O=[N+]([O-])c1ccc(C2=NCCN2)cc1	.	+
COc1ccc(Nc2nc(N3CCNCC3)nc3ccccc23)c(OC)c1	.	+
COc1ccc(S(=O)(=O)N2CCC(C(=O)Nc3cccc4c3C(=O)NC4=O)CC2)cc1	-	-
O=C(NCCc1ccco1)C(=O)Nc1ccc2c(c1)OCO2	-	-
COc1cc(C(=O)Oc2ccc3c(c2)O/C(=C\c2cccs2)C3=O)cc(OC)c1OC	.	-
COc1ccc(-c2nnc(NC(=O)CCc3ccccc3)o2)cc1OC	-	-
Cc1cn2c3c(=O)n(Cc4ccccc4F)c(=O)n(C)c3nc2n1CCCN(C)C	-	+
CS(=O)(=O)c1ccc(CC(=O)Nc2ccccc2Oc2ccccc2)cc1	.	+
Cc1ccc(S(=O)(=O)c2c(C)nn(C(C)(C)C)c2OC(=O)c2ccccc2C)cc1	.	-
Cc1c(C(=O)N2CCC(O)CC2)c(C(F)(F)F)nn1-c1ccccc1	-	-
CCc1ccc(Oc2cc(N3CCC(C(=O)NCc4cccc(Cl)c4)CC3)ncn2)cc1	-	-
O=C(Nc1cc(-c2ccccc2)nn1CCO)c1cccc(Cl)c1	-	+
Cc1c(NC(C)c2cc(Cl)ccc2O)c(=O)n(-c2ccccc2)n1C (stereo not drawn)	.	+
COCCCNC(=O)c1nn(-c2ccc(F)cc2)cc1OC	-	-
CCCC(=O)Nc1ccc(S(=O)(=O)N2CCN(c3ccc4nnc(C)n4n3)CC2)cc1	-	+
COc1ccccc1NC(=O)c1ccc(=O)n(Cc2cccc([N+](=O)[O-])c2)c1	-	-
COc1ccc(NC(=O)CSc2nccn(-c3cc(C)cc(C)c3)c2=O)cc1Cl	.	-
CCCc1nc2ccccc2n1Cc1ccccc1OC	.	+
O=C(Nc1nnc(-c2ccc(Br)s2)o1)c1ccc(S(=O)(=O)N2CCOCC2)cc1	-	-
CCCn1c(C2CC(=O)N(c3ccc(C)c(Cl)c3)C2)nc2ccccc21 (stereo not drawn)	.	-
Cc1ccc(S(=O)(=O)N2CCCc3ccc(NS(=O)(=O)c4ccccc4)cc32)cc1	-	+
Cc1cc(=O)n(CC(=O)Nc2nc3ccccc3[nH]2)cn1	-	-
SMILES	GIRK2 activator	GluA2 TARP mod
Cc1nc2c(c(=O)c3ccccc3n2C)c(=O)n1-c1ccccc1	.	-
Cc1cccn2c(=O)c(/C=N/O)c(NCCO)nc12	.	-
Cc1ccc(Cn2cc(C(=O)Nc3ccc(F)cc3F)ccc2=O)cc1	-	-
COc1cc(/C=C2\SC(=S)N(c3ccc(C(=O)O)c(O)c3)C2=O)ccc1O	.	+
COc1ccc(C(=O)Nc2nnc(-c3ccc(SC)cc3)o2)cc1OC	-	-
Cc1cc(C)c2c(n1)nn1c(NCCN(C)C)cc(C)nc21	-	+
O=C(c1ccc(Br)o1)N(C(=O)N1CCCCC1)c1ccc(Cl)cc1	.	+
CN(C1CC1)S(=O)(=O)c1ccc(C(=O)Nc2ccc3c(c2)OCO3)cc1	-	+
COc1cc([N+](=O)[O-])ccc1NC(=O)c1ccc(=O)n(Cc2cccc([N+](=O)[O-])c2)c1	-	+
CC(C)COC(=O)Nc1nc(CC(=O)N2CCN(c3ccccc3)CC2)cs1	-	.
COc1ccc(CCC(=O)Nc2cccc(-n3c(C)nc4ccccc4c3=O)c2)cc1	.	+
Fc1ccccc1Nc1nc(N2CCOCC2)c2ccccc2n1	.	+
COc1ccc(S(=O)(=O)N2CCCc3cc(NS(=O)(=O)c4cccc(C)c4)ccc32)cc1	.	+
COc1cc([N+](=O)[O-])ccc1NC(=O)c1ccc(=O)n(Cc2ccc(Cl)cc2)c1	-	-
Cc1ccc(-c2noc(-c3cn(CC(=O)Nc4ccc(C(N)=O)cc4)c4nc(C)ccc4c3=O)n2)cc1	-	-
COc1ccc(-c2nnc(NC(=O)c3ccc(S(=O)(=O)C(C)C)cc3)o2)cc1OC	-	+
CS(=O)(=O)Nc1ccc2c(c1)N(S(=O)(=O)c1ccccc1)CCC2	.	-
NS(=O)(=O)c1ccc(CCNC(=O)C2CCCN(C(=O)NC3CC3)C2)cc1 (stereo not drawn)	-	-
COc1ccc(CNC(=O)C(=O)Nc2ccc(F)c([N+](=O)[O-])c2)cc1	-	-
O=C(Nc1nc2ccccc2s1)c1ccc(=O)n(Cc2cccc([N+](=O)[O-])c2)c1	-	-
COc1ccc(S(=O)(=O)NCC2CCN(C3CCCC3)CC2)cc1OC	-	-
CCn1nc(C)cc1C(=O)Nc1nc2c(C)ccc(Cl)c2s1	-	-
O=C(Nc1cccc([N+](=O)[O-])c1)c1ccc(=O)n(Cc2ccccc2F)c1	-	+
Cc1ccc(-n2nnc3c(N4CCN(C(=O)c5cc(=O)c6ccccc6o5)CC4)ncnc32)cc1	-	-
Cc1ccc(S(=O)(=O)Nc2ccc3c(c2)N(S(=O)(=O)c2ccc(C)cc2)CCC3)cc1	-	-
